From PubChem BioAssay AID1159580 (chemical genetic matrix, 2015)
The campaign covered roughly 5,500 compounds. About 2,000 (36%) were called active. Roughly 18% stayed inconclusive and do not appear here. No stated cut-off is given here; in the data, active means normalized growth mostly below about 0.91 (no sharp cut-off); inconclusive means no clear call, values can overlap the other calls; inactive means mostly above about 0.92. The list shows a part of the results.

Assay: chemical genetic growth profiling, strain panel (AID 1159580);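 further: tested at 20 µM; growth read once vehicle control cultures reached saturation at 30 °C; 1 = growth at the plate median or of vehicle wells; lower values mean less growth of the strain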
Conditions: growth OD

Measured: normalized growth

CC(=O)O[C@H]1CC[C@@]2(C)C(=CC(=O)C3C4CCC(C(C)CCCC(C)C)[C@@]4(C)CCC32)C1 (stereo not given in full)
inactive: S. cerevisiae deletion strains, locus YAL013W, strain DEP1, active compounds read low 1.01 | S. cerevisiae deletion strains, locus YAL021C, strain ccr4, active compounds read low 0.992 | S. cerevisiae deletion strains, locus YAL026C, strain drs2, active compounds read low 1.02 | S. cerevisiae deletion strains, locus YAL030W, strain snc1, active compounds read low 0.992 | S. cerevisiae deletion strains, locus YBL061C, strain skt5, active compounds read low 0.988 | S. cerevisiae deletion strains, locus YBR009C, strain hhf1, active compounds read low 1.01 | S. cerevisiae deletion strains, locus YBR021W, strain FUR4, active compounds read low 0.999 | S. cerevisiae deletion strains, locus YBR023C, strain chs3, active compounds read low 0.985 | S. cerevisiae deletion strains, locus YBR171W, strain sec66, active compounds read low 0.996 | S. cerevisiae deletion strains, locus YBR229C, strain ROT2, active compounds read low 1 | S. cerevisiae deletion strains, locus YBR231C, strain swc5, active compounds read low 1.02 | S. cerevisiae deletion strains, locus YBR279W, strain paf1, active compounds read low 0.996 | S. cerevisiae deletion strains, locus YCL011C, strain gbp2, active compounds read low 0.994 | S. cerevisiae deletion strains, locus YCL016C, strain dcc1, active compounds read low 0.99 | S. cerevisiae deletion strains, locus YCL029C, strain bik1, active compounds read low 0.986 | S. cerevisiae deletion strains, locus YCL061C, strain MRC1, active compounds read low 1 | S. cerevisiae deletion strains, locus YCL069W, strain vba3, active compounds read low 0.997 | S. cerevisiae deletion strains, locus YCR088W, strain abp1, active compounds read low 0.995 | S. cerevisiae deletion strains, locus YDL005C, strain med2, active compounds read low 0.971 | S. cerevisiae deletion strains, locus YDL035C, strain GPR1, active compounds read low 1.02 | S. cerevisiae deletion strains, locus YDL040C, strain nat1, active compounds read low 0.991 | S. cerevisiae deletion strains, locus YDL074C, strain BRE1, active compounds read low 1.04 | S. cerevisiae deletion strains, locus YDL101C, strain DUN1, active compounds read low 1 | S. cerevisiae deletion strains, locus YDL185W, strain tfp1, active compounds read low 1.02 | S. cerevisiae deletion strains, locus YDL192W, strain arf1, active compounds read low 1 | S. cerevisiae deletion strains, locus YDR001C, strain nth1, active compounds read low 0.99 | S. cerevisiae deletion strains, locus YDR069C, strain doa4, active compounds read low 0.992 | S. cerevisiae deletion strains, locus YDR101C, strain arx1, active compounds read low 1 | S. cerevisiae deletion strains, locus YDR137W, strain rgp1, active compounds read low 1.01 | S. cerevisiae deletion strains, locus YDR150W, strain NUM1, active compounds read low 0.998 | S. cerevisiae deletion strains, locus YDR159W, strain sac3, active compounds read low 1.01 | S. cerevisiae deletion strains, locus YDR162C, strain NBP2, active compounds read low 1.01 | S. cerevisiae deletion strains, locus YDR195W, strain ref2 0.977 | S. cerevisiae deletion strains, locus YDR297W, strain sur2, active compounds read low 0.995 | S. cerevisiae deletion strains, locus YDR318W, strain mcm21, active compounds read low 0.978 | S. cerevisiae deletion strains, locus YDR334W, strain swr1, active compounds read low 0.994 | S. cerevisiae deletion strains, locus YDR335W, strain msn5, active compounds read low 0.993 | S. cerevisiae deletion strains, locus YDR388W, active compounds read low 0.979 | S. cerevisiae deletion strains, locus YDR392W, strain spt3, active compounds read low 0.944 | S. cerevisiae deletion strains, locus YDR502C, strain sam2, active compounds read low 1 | S. cerevisiae deletion strains, locus YEL003W, strain gim4, active compounds read low 1.01 | S. cerevisiae deletion strains, locus YEL037C, strain rad23, active compounds read low 0.994 | S. cerevisiae deletion strains, locus YEL061C, strain CIN8 (second series), active compounds read low 0.995 | S. cerevisiae deletion strains, locus YEL061C, strain CIN8, active compounds read low 1 | S. cerevisiae deletion strains, locus YER015W, strain faa2, active compounds read low 0.996 | S. cerevisiae deletion strains, locus YER016W, strain bim1, active compounds read low 0.989 | S. cerevisiae deletion strains, locus YER110C, active compounds read low 0.982 | S. cerevisiae deletion strains, locus YER111C, strain swi4, active compounds read low 0.999 | S. cerevisiae deletion strains, locus YER155C, strain BEM2 (second series), active compounds read low 1.01 | S. cerevisiae deletion strains, locus YER155C, strain BEM2, active compounds read low 1.01 | S. cerevisiae deletion strains, locus YER167W, strain BCK2, active compounds read low 1.01 | S. cerevisiae deletion strains, locus YFR010W, strain ubp6, active compounds read low 1.01 | S. cerevisiae deletion strains, locus YGL078C, strain dbp3, active compounds read low 1.02 | S. cerevisiae deletion strains, locus YGL086W, strain mad1, active compounds read low 1.01 | S. cerevisiae deletion strains, locus YGL167C, strain pmr1, active compounds read low 0.993 | S. cerevisiae deletion strains, locus YGL173C, strain kem1, active compounds read low 0.978 | S. cerevisiae deletion strains, locus YGL227W, strain vid30, active compounds read low 0.984 | S. cerevisiae deletion strains, locus YGL240W, strain doc1, active compounds read low 1.01 | S. cerevisiae deletion strains, locus YGL248W, strain PDE1, active compounds read low 0.987 | S. cerevisiae deletion strains, locus YGL253W, strain hxk2, active compounds read low 0.993 | S. cerevisiae deletion strains, locus YGR135W, strain pre9, active compounds read low 0.984 | S. cerevisiae deletion strains, locus YGR252W, strain gcn5, active compounds read low 1.07 | S. cerevisiae deletion strains, locus YHR013C, strain ard1, active compounds read low 0.994 | S. cerevisiae deletion strains, locus YHR027C, strain rpn1, active compounds read low 0.994 | S. cerevisiae deletion strains, locus YHR030C, strain SLT2, active compounds read low 1 | S. cerevisiae deletion strains, locus YHR079C, strain IRE1 (second series), active compounds read low 0.991 | S. cerevisiae deletion strains, locus YHR094C, strain hxt1, active compounds read low 0.975 | S. cerevisiae deletion strains, locus YHR129C, strain ARP1, active compounds read low 0.999 | S. cerevisiae deletion strains, locus YHR142W, strain chs7, active compounds read low 0.979 | S. cerevisiae deletion strains, locus YHR200W, strain rpn10, active compounds read low 0.985 | S. cerevisiae deletion strains, locus YIL066C, strain RNR3, active compounds read low 1 | S. cerevisiae deletion strains, locus YIL073C, strain SPO22, active compounds read low 1.03 | S. cerevisiae deletion strains, locus YIL125W, strain kgd1, active compounds read low 1.01 | S. cerevisiae deletion strains, locus YIR030C, strain dcg1, active compounds read low 0.989 | S. cerevisiae deletion strains, locus YJL092W, strain hpr5, active compounds read low 0.99 | S. cerevisiae deletion strains, locus YJL095W, strain BCK1 (second series), active compounds read low 0.982 | S. cerevisiae deletion strains, locus YJL095W, strain BCK1, active compounds read low 1.01 | S. cerevisiae deletion strains, locus YJL115W, strain asf1, active compounds read low 0.981 | S. cerevisiae deletion strains, locus YJL129C, strain trk1, active compounds read low 0.989 | S. cerevisiae deletion strains, locus YJL134W, strain LCB3, active compounds read low 1.01 | S. cerevisiae deletion strains, locus YJL154C, strain vps35, active compounds read low 0.999 | S. cerevisiae deletion strains, locus YJL164C, strain tpk1, active compounds read low 1 | S. cerevisiae deletion strains, locus YJL166W, strain qcr8, active compounds read low 0.998 | S. cerevisiae deletion strains, locus YJL168C, strain set2, active compounds read low 0.976 | S. cerevisiae deletion strains, locus YJL187C, strain SWE1 (second series), active compounds read low 1.01 | S. cerevisiae deletion strains, locus YJL187C, strain SWE1, active compounds read low 0.991 | S. cerevisiae deletion strains, locus YJR043C, strain POL32, active compounds read low 1.01 | S. cerevisiae deletion strains, locus YJR075W, strain HOC1, active compounds read low 1 | S. cerevisiae deletion strains, locus YKL009W, strain mrt4, active compounds read low 1.04 | S. cerevisiae deletion strains, locus YKL068W, active compounds read low 1 | S. cerevisiae deletion strains, locus YKL085W, strain MDH1 (second series), active compounds read low 1 | S. cerevisiae deletion strains, locus YKL085W, strain MDH1, active compounds read low 1 | S. cerevisiae deletion strains, locus YKL160W, strain elf1, active compounds read low 0.996 | S. cerevisiae deletion strains, locus YKR001C, strain vps1, active compounds read low 1.03 | S. cerevisiae deletion strains, locus YKR026C, strain gcn3, active compounds read low 0.994 | S. cerevisiae deletion strains, locus YKR091W, strain srl3, active compounds read low 0.994 | S. cerevisiae deletion strains, locus YLL001W, strain dnm1, active compounds read low 0.984 | S. cerevisiae deletion strains, locus YLL026W, active compounds read low 1 | S. cerevisiae deletion strains, locus YLL041C, strain sdh2, active compounds read low 0.993 | S. cerevisiae deletion strains, locus YLR027C, strain aat2, active compounds read low 1 | S. cerevisiae deletion strains, locus YLR039C, strain RIC1, active compounds read low 1.03 | S. cerevisiae deletion strains, locus YLR058C, strain SHM2, active compounds read low 0.999 | S. cerevisiae deletion strains, locus YLR102C, strain apc9, active compounds read low 0.975 | S. cerevisiae deletion strains, locus YLR221C, strain rsa3, active compounds read low 0.983 | S. cerevisiae deletion strains, locus YLR258W, strain gsy2, active compounds read low 1.01 | S. cerevisiae deletion strains, locus YLR262C, strain YPT6 (second series), active compounds read low 0.996 | S. cerevisiae deletion strains, locus YLR262C, strain YPT6, active compounds read low 1.02 | S. cerevisiae deletion strains, locus YLR268W, strain sec22, active compounds read low 1.02 | S. cerevisiae deletion strains, locus YLR320W, strain mms22, active compounds read low 0.991 | S. cerevisiae deletion strains, locus YLR330W, strain CHS5, active compounds read low 1 | S. cerevisiae deletion strains, locus YLR342W, strain FKS1 (second series), active compounds read low 1.03 | S. cerevisiae deletion strains, locus YLR342W, strain FKS1, active compounds read low 0.993 | S. cerevisiae deletion strains, locus YLR357W, strain rsc2, active compounds read low 0.983 | S. cerevisiae deletion strains, locus YLR370C, strain arc18, active compounds read low 0.994 | S. cerevisiae deletion strains, locus YLR371W, strain rom2, active compounds read low 0.977 | S. cerevisiae deletion strains, locus YLR384C, strain iki3, active compounds read low 0.971 | S. cerevisiae deletion strains, locus YLR418C, strain cdc73, active compounds read low 1.02 | S. cerevisiae deletion strains, locus YML016C, strain PPZ1, active compounds read low 1 | S. cerevisiae deletion strains, locus YML032C, strain rad52, active compounds read low 0.985 | S. cerevisiae deletion strains, locus YML120C, strain ndi1, active compounds read low 0.997 | S. cerevisiae deletion strains, locus YML124C, strain tub3, active compounds read low 0.988 | S. cerevisiae deletion strains, locus YMR058W, strain fet3, active compounds read low 1 | S. cerevisiae deletion strains, locus YMR078C, strain ctf18, active compounds read low 0.988 | S. cerevisiae deletion strains, locus YMR125W, strain sto1, active compounds read low 0.997 | S. cerevisiae deletion strains, locus YMR129W, active compounds read low 0.989 | S. cerevisiae deletion strains, locus YMR205C, strain PFK2, active compounds read low 0.993 | S. cerevisiae deletion strains, locus YMR223W, strain ubp8, active compounds read low 0.983 | S. cerevisiae deletion strains, locus YMR231W, strain pep5, active compounds read low 1 | S. cerevisiae deletion strains, locus YMR307W, strain GAS1, active compounds read low 1.07 | S. cerevisiae deletion strains, locus YNL067W, strain RPL9B, active compounds read low 1.01 | S. cerevisiae deletion strains, locus YNL071W, strain lat1, active compounds read low 0.994 | S. cerevisiae deletion strains, locus YNL128W, strain TEP1, active compounds read low 1.04 | S. cerevisiae deletion strains, locus YNL209W, strain ssb2, active compounds read low 0.997 | S. cerevisiae deletion strains, locus YNL233W, strain BNI4, active compounds read low 1.01 | S. cerevisiae deletion strains, locus YNL248C, strain rpa49, active compounds read low 1.01 | S. cerevisiae deletion strains, locus YNL250W, strain rad50, active compounds read low 1 | S. cerevisiae deletion strains, locus YNL271C, strain bni1, active compounds read low 1.01 | S. cerevisiae deletion strains, locus YNL298W, strain CLA4, active compounds read low 1.01 | S. cerevisiae deletion strains, locus YNL307C, strain MCK1, active compounds read low 0.985 | S. cerevisiae deletion strains, locus YNL322C, strain KRE1 (second series), active compounds read low 0.983 | S. cerevisiae deletion strains, locus YNR049C, strain mso1, active compounds read low 0.993 | S. cerevisiae deletion strains, locus YNR052C, strain pop2, active compounds read low 0.975 | S. cerevisiae deletion strains, locus YOL006C, strain TOP1, active compounds read low 1.05 | S. cerevisiae deletion strains, locus YOL012C, strain htz1 0.955 | S. cerevisiae deletion strains, locus YOL147C, strain pex11, active compounds read low 0.982 | S. cerevisiae deletion strains, locus YOR001W, strain rrp6, active compounds read low 1.01 | S. cerevisiae deletion strains, locus YOR061W, strain CKA2, active compounds read low 1.01 | S. cerevisiae deletion strains, locus YOR069W, strain VPS5, active compounds read low 1.01 | S. cerevisiae deletion strains, locus YOR070C, strain gyp1, active compounds read low 0.987 | S. cerevisiae deletion strains, locus YOR080W, strain dia2, active compounds read low 0.996 | S. cerevisiae deletion strains, locus YOR083W, strain WHI5, active compounds read low 0.98 | S. cerevisiae deletion strains, locus YOR106W, strain vam3, active compounds read low 1.01 | S. cerevisiae deletion strains, locus YOR136W, strain idh2, active compounds read low 0.995 | S. cerevisiae deletion strains, locus YOR144C, strain elg1, active compounds read low 0.99 | S. cerevisiae deletion strains, locus YOR184W, strain ser1, active compounds read low 0.998 | S. cerevisiae deletion strains, locus YOR265W, strain rbl2, active compounds read low 1 | S. cerevisiae deletion strains, locus YOR270C, strain vph1, active compounds read low 0.968 | S. cerevisiae deletion strains, locus YOR290C, strain snf2, active compounds read low 0.974 | S. cerevisiae deletion strains, locus YOR316C, strain cot1, active compounds read low 0.977 | S. cerevisiae deletion strains, locus YPL051W, strain arl3, active compounds read low 1 | S. cerevisiae deletion strains, locus YPL078C, strain atp4, active compounds read low 0.995 | S. cerevisiae deletion strains, locus YPL106C, strain sse1, active compounds read low 0.978 | S. cerevisiae deletion strains, locus YPL240C, strain hsp82, active compounds read low 0.993 | S. cerevisiae deletion strains, locus YPL241C, strain CIN2, active compounds read low 1 | S. cerevisiae deletion strains, locus YPR119W, strain clb2, active compounds read low 0.982 | S. cerevisiae deletion strains, locus YPR141C, strain kar3, active compounds read low 0.993 | S. cerevisiae deletion strains, locus YPR163C, strain tif3, active compounds read low 0.981 | S. cerevisiae deletion strains, locus YPR167C, strain met16, active compounds read low 0.984 | S. cerevisiae deletion strains, strain wtn01, active compounds read low 1.05 | S. cerevisiae strains, strain wild type, active compounds read low 1.01
